High-throughput results: PubChem BioAssay, The Scripps Research Institute Molecular Screening Center
The list is not random: actives were taken first. Their share in the collection is about 1.6%.
OPRM1-OPRD1 ag: agonists of human mu-delta opioid receptor heterodimerization | cells, OPRM1-OPRD1 heterodimerization, luminescence | activation, % at 9.3 µM | AID 504326 | P35372+P41143 | 0.3% of 340,000 active;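 note: 0% = vehicle-treated cells and 100% = reference agonist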
HTR5A ag ctr: HTR5A agonism, opioid heterodimer counter-screen. AID 504692. P47898. 0.61% of 340,000 active. HTR5A agonist assay, luminescence, cell-based. activation, % at 9.3 µM; in the data active = activation mostly above about 9.5%, no sharp cut-off; inactive = mostly below about 7.6%;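 note: 0% = cells with vehicle only and 100% = reference agonist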
m5-HT2A agonist: activates the mouse 5-HT2A serotonin receptor. P35363. CHO-K1 mHTR2A beta-arrestin complementation, luminescence; percent of 30 µM serotonin response. activation, % at 7.6 µM. 0.66% of 360,000 active. AID 624169;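 active = activation above a run cutoff, the mean activation of all tested compounds plus 3 SD, cut at about 14% in these data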;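 note: 0% = plate median of compound wells and 100% = 30 µM serotonin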
HTR5A inv ctr: inverse agonist of human HTR5A in OPRM1-OPRD1 counter-screen | HTR5A cell line, luminescence, inverse agonism | inhibition, % at 9.3 µM | 0.083% of 340,000 active | AID 504634; in the data active = inhibition mostly above about 23%, no sharp cut-off; inactive = mostly below about 18%;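 note: 0% = cells with DMSO and 100% = no-cell wells with DMSO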
OPRM1-OPRD1 inv: inverse agonists of human mu-delta opioid receptor heterodimerization; P35372+P41143; cell-based MOR-DOR heterodimer luminescence, inverse agonism; inhibition, % at 9.3 µM; 0.21% of 340,000 active; in the data active = inhibition above about 22%, passing the limit was not always enough;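 note: 0% = cells with DMSO and 100% = wells without cells with DMSO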
MOR-DOR ag conf: confirmation of human OPRM1-OPRD1 heterodimerization agonists. shares compounds with OPRM1-OPRD1 ag. 45% of 830 active. cells, MOR-DOR heterodimerization, luminescence complementation. activation, % at 9.3 µM;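 note: 0% = vehicle-treated cells and 100% = reference agonist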
HTR5A ag ctr2: HTR5A agonism, opioid heterodimer counter-screen; AID 504905; HTR5A agonist counterscreen, cell luminescence; activation, % at 9.3 µM; 8% of 830 active; shares compounds with OPRM1-OPRD1 ag; in the data active = activation above about 17%;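 note: 0% = vehicle-treated cells and 100% = reference agonist response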
The depositor's hits bear a star; i = inactive; . = no result shown. Cut-off read from the data, not from the text of the source, unless noted: active = activation above about 18%; inactive = the rest.

SMILES	OPRM1-OPRD1 ag	HTR5A ag ctr	m5-HT2A agonist	HTR5A inv ctr	OPRM1-OPRD1 inv	MOR-DOR ag conf	HTR5A ag ctr2
Cc1ccccc1CC1SC(N=C(N)N)=NC1=O (stereo not drawn)	-1	-7	6	24	5	.	.
COc1ccc(NS(=O)(=O)c2cc(NC(=O)c3ccc(F)cc3)ccc2OC)cc1	-1	5	0	-16	6	.	.
COc1ccc(C(CNC(=O)c2ccc3c(c2)OCCO3)N(C)C)cc1 (stereo not drawn)	132*	-2	-3	6	i	148*	1
COc1ccc(C(=O)C2CCN(C(=S)Nc3ccc(F)cc3)CC2)cc1	-1	-1	-2	4	5	.	.
O=S(=O)(N/N=C/c1c(F)cccc1Cl)c1ccccc1	-4	3	7	-9	17	.	.
CC(=O)NC1=NC(=O)/C(=C/c2cc(C)n(-c3ccc(NC(C)=O)cc3)c2C)S1	60*	-3	4	-47	-312	14	4
CC(C)(C)c1ccc(Cn2nnc3c(=O)[nH]c(C4CCN(C(=O)c5ccco5)CC4)nc32)cc1	-1	-4	0	-10	3	.	.
Cc1ccc(S(=O)(=O)N2CCN(C3CC(=O)N(c4ccc(F)cc4)C3=O)CC2)cc1C (stereo not drawn)	1	-2	6	8	-5	.	.
OCC1(CC2CCCCO2)CCN(Cc2ccccc2-c2ccco2)CC1 (stereo not drawn)	96*	-1	0	4	i	136*	3
CC(COc1ccccc1)N1CCC(CO)(CCc2ccccc2)CC1 (stereo not drawn)	176*	2	-8	-6	i	0	0
Cc1ccccc1NC(=S)/C(=C(\[O-])c1ccc(C)c([N+](=O)[O-])c1)[n+]1ccccc1	-2	-2	-4	-3	9	.	.
Cc1cc(N2C(=O)C3C4CC(c5ccccc5)C(C4)C3C2=O)no1 (stereo not drawn)	-4	3	1	-11	18	.	.
COc1ccc(NC(=S)N2CCC3CC2c2c(Cl)cccc23)c(OC)c1 (stereo not drawn)	.	.	-5	.	.	.	.
COc1ccc(OC)c(NC(=O)c2cc(-c3cc(Cl)ccc3O)n[nH]2)c1	19*	9	-5	-47	-112	0	12
Cc1ccc2[nH]c3c(N4CCc5ccccc5C4)ncnc3c2c1	371*	5	2	-4	i	15	19*
O=C(NCCc1ccc(Cl)cc1)C1CCC(CNc2nc(=S)[nH]c3ccccc23)CC1 (stereo not drawn)	33*	-1	-5	3	-175	36*	10
CN(C)C1(CNC(=O)CC(NC(=O)c2ccccc2Cl)c2ccccc2)CCCCC1 (stereo not drawn)	22*	4	0	-12	-116	5	2
Cc1cccc(-n2c(C)cc(/C=C3\C(=N)N4N=C(CC(C)C)SC4=NC3=O)c2C)c1	1	-2	2	6	-3	.	.
COc1ccc2cc(C)c(SCC(=O)Nc3cc(C)on3)nc2c1	18*	0	0	-1	-110	10	4
Cc1cc(C)cc(CC(Cc2nc3ccccc3[nH]2)c2nc3ccccc3[nH]2)c1 (stereo not drawn)	66*	-8	-3	-16	-376	0	-2
CCN(CC)CCN1C(=O)C2C(C(=O)Nc3ccc(C(C)C)cc3)C3C=CC2(O3)C1C(=O)NC1CCCCC1 (stereo not drawn)	37*	4	8	-10	-302	-1	-6
COc1ccc(NC(=O)C(=O)NCCCO)cc1Cl	-3	-3	-1	9	13	.	.
COc1ccc(CCn2c(=S)[nH]c3cc(C(=O)NCc4ccco4)ccc3c2=O)cc1OC	28*	-1	0	-1	-127	24*	5
COc1ccc(CN2CCC(n3nccc3NC(=O)CCc3ccccc3)CC2)c(C)c1C	23*	-1	-5	-2	-117	4	-2
CCCCNC(=O)C1CCCN1C(=O)Nc1ccccc1 (stereo not drawn)	-3	0	-2	30	16	.	.
CCOC(=O)N1CCN(c2c(NCCN(C)Cc3ccccc3)c(=O)c2=O)CC1	50*	1	-2	-2	-298	0	0
COc1cccc(N=c2oc3ccc(OC)cc3cc2-c2nc3ccccc3[nH]2)c1	19*	4	1	-30	-102	26*	8
